# Bioassay records from PubChem BioAssay.
# Only some compounds are listed: those with a hit (about 7.9% of all), similar ones and a draw of the others.
# FMDV antiviral – antivirals against foot and mouth disease virus; FMDV antiviral cell-based qHTS; Potency, µM (doses to about 57.9 µM), most hits filed as inhibitors; 410,000 tested, 1.2% active; AID 1159524; calls by dose curve; tested in HEK293T cells; further: read-out not given here; nearly all actives have a fitted effect of over 45% in size
# HCV inhibitor – inhibitors of hepatitis C virus infection. Huh7.5.1 HCVcc-Cre infection, luciferase reporter, 44 h. Potency, µM (titrated, usually from 41.8 µM), actives largely listed as inhibitors. 340,000 tested, 3.4% active. AID 651820; active means well fitted inhibition curve with a large enough effect; inconclusive means small, poorly fitted or top-dose-only effect, or another doubt; inactive means no such curve, though single readings can be large or run the other way
#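 Compounds are dispensed onto cells plated 4 h earlier at 1,000 per well, with HCVcc-Cre virus (about 0.5 moi) added next. Following 44 h of culture, luminescent signal is measured for 15 sec after 15 min with substrate at room temperature.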
# MARV entry inh – Marburg virus entry inhibition. 300,000 tested, 1.8% active. AID 540276. Potency, µM (doses to about 37.8 µM), hits mostly inhibitors. Marburg virus pseudotyped entry inhibition, cell reporter; calls by dose curve; tested in HEK293 cells
# HCMV antiviral – inhibitors of human cytomegalovirus | HFF cells, HCMV-luciferase reporter, 72 h; stronger effect = lower value | 410,000 tested, 4.5% active | activity change, negative = inhibition, % at 57.5 µM; in the data active means activity change below about -60%; inconclusive means no clear call, values can overlap the other calls; inactive means above about -39%
#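 Human foreskin fibroblasts infected with luciferase-reporter HCMV at MOI 1 PFU/cell, compounds at two doses. Luciferase measured 72 h post infection; normalized to buffer-only basal and Salinomycin (10uM) controls.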
# Lassa entry inh – Lassa virus entry inhibition; Lassa virus pseudotype entry inhibition, cell reporter; Potency, µM (series often up to 37.9 µM), most hits filed as inhibitors; 300,000 tested, 1.2% active; AID 540256; calls by dose curve; tested in HEK293 cells; further: nearly all actives have a fitted effect of over 50% in size
# Numbers stand for hits; i = inactive; ? = inconclusive; nt = no result shown; ! = repeats disagree; [ ] = dose if it differs, or a comment.
SMILES,FMDV antiviral,HCV inhibitor,MARV entry inh,HCMV antiviral,Lassa entry inh
Cn1c(COc2ccccc2O)[n+](C)c2ccccc21,i,i,nt,i,nt
CCC(=O)NC(c1cccs1)c1ccc2cccnc2c1O (configuration not stated),i,3.55µM,nt,-100.8,nt
Nc1ccc2c(c1)C(=NO)c1cc([N+](=O)[O-])ccc1-2,i,?,?,-84.9,i
COc1ccc(S(=O)(=O)N2c3ccccc3OCC2C(C)(C)C)cc1 (configuration not stated),i,i,i,i,i
COc1ccc2cc3c(N)nn(C(=O)c4cccc(F)c4)c3nc2c1,i,i,nt,-81,nt
CCOC(=O)c1nc(N2CCN(c3ccc(F)cc3)CC2)c2c(C)noc2n1,i,nt,nt,i,i
CC(C)NC(=O)COC(=O)Cn1[nH]c(=O)c2ccccc2c1=O,i,i,nt,i,nt
C[C@]12CC[C@@H](O)CC1=CCC1C2CC[C@@]2(C)C1CC[C@@H]2N (some centres not stated),i,i,i,i,i
CC(C)c1ccc(C2=CC(c3cccc(Cl)c3)n3c(nc4ccccc43)N2)cc1 (configuration not stated),i,nt,nt,-63.2,i
COc1ccccc1NS(=O)(=O)c1cccc(C(=O)N/N=C(\C)c2ccc3c(c2)OCCO3)c1,?,i,i,i,i
Cc1ccc(-n2c(SCC(=O)N3CC(=O)Nc4ccccc43)nc3ccccc3c2=O)cc1,i,i,?,-68.0,i
Nc1c(C(=O)Nc2cccc(F)c2)nnn1-c1ccc2c(c1)OCCO2,i,i,?,i,4µM
Cc1cc(C(=O)NNC(=O)NC(C)C)no1,i,i,i,i,i
COc1ccc2cc3c(N)nn(C(=O)c4ccc(F)cc4)c3nc2c1,i,i,nt,-87,nt
COc1ccccc1/C=N/NC(=Nc1ccc(C)cc1)c1nc2ccccc2s1,nt,nt,i,nt,nt
CN(C(=O)c1cnn(-c2ncc3c(n2)-c2ccccc2CCC3)c1C1CC1)C1CCOC1 (configuration not stated),i,nt,nt,nt,nt
C=CCN1C[C@@H](C)N([C@H](c2ccc(C(=O)N(CC)CC)cc2)c2cccc(OC)c2)C[C@@H]1C,nt,nt,15.8µM,nt,?
CC(C)OCCCNC(=O)c1c(N)n(Cc2cccs2)c2nc3ccccc3nc12,i,10µM,?,-74.2,?
Cc1ccc(N2CC(C(=O)Nc3nccs3)CC2=O)cc1Cl (configuration not stated),i,?,i,-91,i
CCC1CCc2c(sc(NC(=O)c3ccoc3C)c2C(N)=O)C1 (configuration not stated),i,5µM,i,i,i
COc1ccccc1NCC(=O)N/N=C/c1c(O)ccc2ccccc12,i,2.8µM,nt,-95,nt
C/C(CCN1CCCc2nc(C)c(C)cc21)=N\O[C@H](C)c1cn([C@@H]2COC[C@H]2O)nn1,nt,nt,i,nt,nt
CCN(CC)c1ncnc2scc(C3COc4ccccc4O3)c12 (configuration not stated),?,11.2µM,i,?,?
Cc1ccc(S(=O)(=O)N2CCN(C(=O)c3ccccn3)CC2)cc1,i,i,?,i,i
COc1ccc(C(C)=O)cc1COc1ccc(-n2cnnn2)cc1,i,10µM,i,i,i
SMILES,FMDV antiviral,HCV inhibitor,MARV entry inh,HCMV antiviral,Lassa entry inh
Cc1ccccc1CN1C[C@@H]2C[C@@H](c3cn[nH]c3-c3ccc(F)cc3)N3CCC[C@@]23C1=O,i,?,?,-71.1,?
CCc1noc(C)c1C(=O)N1CCCSC1=Nc1ccccc1,i,i,i,i,i
Cc1ccc(NC(=O)c2cc(S(=O)(=O)N3CCCCCC3)ccc2F)cc1F,i,nt,nt,i,i
Cc1cccc(S(=O)(=O)NCCNS(=O)(=O)c2cccc(C)c2)c1,i,?,i,i,i
Cc1cc2n(n1)CCC(=O)N2Cc1ccc(C(=O)Nc2cccc(C(F)(F)F)c2)cc1,i,nt,nt,i,i
CC(NC(=O)c1ccc(Cl)c(S(=O)(=O)N2CCCCCC2)c1)c1cccnc1 (configuration not stated),?,13µM,nt,?,nt
O=C(COC(=O)COc1cccc(C(F)(F)F)c1)NC(=O)NC1CCCCC1,i,i[8.37 µM],i,i,i
COCc1ccc(CN2CCOc3ccc(C4=Cc5ccccc5C4)cc3C2)o1,i,nt,nt,nt,nt
CCC(C)(C)C1CCc2c(sc(NC(=O)c3ccoc3C)c2C(N)=O)C1 (configuration not stated),i,i,i,i,i
O=C(CSc1n[nH]c(=O)[nH]c1=O)c1ccccc1,i,i,i,-66.6,i
COc1ccc(NS(=O)(=O)c2cc(NC(=O)c3cccs3)ccc2N2CCCC2)cc1,i,?,?,-96.8,?
O=C(Nc1ccccc1)Nc1cnccn1,i,i,nt,i,nt
CC(C)CCn1c(N)c(C(=O)NCc2cccs2)c2nc3ccccc3nc21,i,14.1µM,?,i,i
COc1ccc2cc3c(N)nn(C(=O)c4ccccc4Cl)c3nc2c1,?,?,i,-70,?
CC(Nc1ccc2c(c1)OCCO2)C(=O)N1c2ccccc2CC1C (configuration not stated),i,i,i,i,8.91µM
CCCn1c(SCC(=O)NC2CCCC2)nnc1-c1cccnc1,i,i,?,i,nt
O=C(c1ccc2c(=O)n(CCc3ccccc3)c(=O)[nH]c2c1)N1CCN(c2ccc(Cl)cc2)CC1,15.8µM,nt,?,i,?
COC(=O)[C@H]1[C@H](CO)[C@H]2Cn3c(cccc3=O)[C@H]2N1Cc1ccccc1F,nt,nt,nt,i,nt
CN1C(=O)c2ccccc2Sc2ccc(NC(=O)N3CCN(c4ccccc4)CC3)cc21,?,nt,?,-76.5,i
c1ccc(OCCSc2nnc3sc4ccccc4n23)cc1,nt,i,2.06µM,?,10.3µM
Cn1c(SCCOc2ccccc2F)nc2ccccc2c1=O,39.8µM,i,3.55µM,?,i
CC(C)Cc1nc(N2CCN(C(=O)c3ccccc3)CC2)c(C#N)c2c1CCC2,?,11µM,?,?,6.5µM
O=c1c(-c2cccs2)nc2cncnc2n1-c1ccccc1,i,nt,nt,nt,nt
Cc1ccc(C)c(S(=O)(=O)NCc2ccncc2)c1,i,?,i,i,i
COc1cc(OC)cc(C(=O)N2CCN(c3ccccc3F)CC2)c1,i,?,?,i,i
SMILES,FMDV antiviral,HCV inhibitor,MARV entry inh,HCMV antiviral,Lassa entry inh
COc1cc(/C=C2\SC(=O)N(CCN)C2=O)ccc1OS(=O)(=O)c1cc(C)ccc1C,?,13µM,?,?,?
COc1cccc(N2CCN(c3c(C#N)c(C(F)(F)F)nn3C)CC2)c1,?,?,?,-94.3,?
O=[N+]([O-])/C=C\c1ccc(N2CCOCC2)cc1,17.8µM,?,nt,i,nt
CCCCn1c(SCC(=O)N2CCN(c3ccccc3)CC2)nc2ccsc2c1=O,?,nt,?,nt,i
COc1ccc2[nH]c3c(c2c1)CCN1C(=O)C(CC(=O)NCc2cccc(C(F)(F)F)c2)C[C@H](C(=O)N2CCCCC2)[C@@]31C (some centres not stated),i,11.2µM,i,i,nt
O=C(NCc1ccccc1)C1CCN(C(=O)c2cnn(-c3ccccc3)c2-n2cccc2)CC1,i,nt,i,i,nt
Cc1ccc(/C=C2\SC(=S)N(CCCC(=O)NNC(=O)c3ccccc3O)C2=O)cc1,8.9µM,?,nt,-93,nt
